D1 potentiator: Potentiators of Human D1 Dopamine Receptor: qHTS. D(1A) dopamine receptor (Homo sapiens), P21728. HEK293 TREx D1 cells, calcium flux, dopamine EC20 potentiation. potentiation, % at 10 µM. AID 504651, 2011. hit rate 0.036% among 360,000; in the data active = potentiation above about 30%
Target sequence (P21728 whole entry, looked up): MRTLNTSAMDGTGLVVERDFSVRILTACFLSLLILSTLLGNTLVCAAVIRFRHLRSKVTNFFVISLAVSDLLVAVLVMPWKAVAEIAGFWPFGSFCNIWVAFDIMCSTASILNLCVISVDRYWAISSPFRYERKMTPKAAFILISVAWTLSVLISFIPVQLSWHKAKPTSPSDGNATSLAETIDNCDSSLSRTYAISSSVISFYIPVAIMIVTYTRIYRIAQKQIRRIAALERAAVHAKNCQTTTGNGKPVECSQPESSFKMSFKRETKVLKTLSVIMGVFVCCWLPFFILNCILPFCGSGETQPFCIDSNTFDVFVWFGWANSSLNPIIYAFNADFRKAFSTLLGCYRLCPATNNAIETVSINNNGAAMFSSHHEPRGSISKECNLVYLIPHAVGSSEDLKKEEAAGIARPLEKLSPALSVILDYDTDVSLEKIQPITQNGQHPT
D1 antagonist: Antagonist of Human D 1 Dopamine Receptor: qHTS; HEK293 TREx D1 cells, calcium flux, dopamine EC80; stronger effect = lower value; activity change, negative = inhibition, % at 10 µM; hit rate 3.2% among 360,000; AID 504652, 2011; in the data active = activity change below about -30%
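Tetracycline-induced HEK293 Trex D1 cells, force-coupled to calcium, dye-loaded; compounds added and read 180 s, then EC80 dopamine added and calcium flux tracked kinetically another 180 s.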
Glioma ERSR ind: qHTS for Inducers of the Endoplasmic Reticulum Stress Response (ERSR) in Human Glioma: qHTS | U87-MG GRP78 promoter luciferase reporter, 16 h | AID 602332, 2012 | Potency, µM, most hits filed as activators | hit rate 0.02% among 420,000; note: series mostly up to about 76 µM; nearly all actives have a fitted effect of over 35% in size
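ERSR induction read as luciferase luminescence (Bright-Glo, 10 min at room temperature) in stably transfected human U87-MG glioma cells exposed to compounds for 16 h, using GRP78 as sensor.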
TRHR enhancer-1: qHTS for Small Molecule Agonists and Allosteric Enhancers of Human TRH Receptor: Primary Screen for Enhancers; Thyrotropin-releasing hormone receptor (Homo sapiens), P34981; TRHR cells, fluo-8 calcium fluorescence, EC20 TRH enhancement; enhancement, % at 2 µM; hit rate 0.66% among 360,000; AID 493056, 2011; in the data active = enhancement above about 30%
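TRHR-expressing cells loaded with fluo-8 calcium dye were read kinetically (ex 480/em 530) during compound addition, then stimulated with an EC20 of TRH (10 nM final). Enhancement of the Gq-mediated intracellular calcium response was scored.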
TRHR agonist-1: qHTS for Small Molecule Agonists and Allosteric Enhancers of Human TRH Receptor: Primary Screen for Agonists | TRHR cells, calcium flux fluo-8, FDSS agonist mode | AID 493084, 2011 | Thyrotropin-releasing hormone receptor (Homo sapiens), P34981 | hit rate 0.18% among 360,000 | activation, % at 2 µM; in the data active = activation above about 30%
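TRHR-expressing cells loaded with fluo-8 calcium dye; 23 nL library compound pin-transferred, kinetic FDSS fluorescence (Ex 480/Em 530) recorded about 180 s for agonist-induced calcium release, before a 10 nM TRH EC20 addition for potentiator mode.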
D1 agonist: Allosteric Agonists of the Human D1 Dopamine Receptor: qHTS; D(1A) dopamine receptor (Homo sapiens), P21728; HEK293 T-REx D1 cells, calcium flux, agonist mode; activation, % at 2 µM; hit rate 1% among 360,000; AID 504660, 2011; in the data active = activation above about 30%
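Agonism was scored from calcium flux recorded over 180 s (1 read/s) after pintool compound addition, following a 10-cycle baseline. Cells were inducible force-coupled HEK293 TREx D1, plated overnight at 30 C and loaded with no-wash calcium dye.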
TRHR enhancer-2: qHTS for Small Molecule Agonists and Allosteric Enhancers of Human TRH Receptor: Confirmation Screen for Enhancers. shares compounds with TRHR enhancer-1. TRH receptor cell assay, enhancer confirmation qHTS. activity change, negative = inhibition, % at 46.1 µM. 970 tested, under 10 active. AID 493076, 2011;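 note: compound effect scored on response to added TRH at EC20 of 10 nM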
TRHR agonist-2: qHTS for Small Molecule Agonists and Allosteric Enhancers of Human TRH Receptor: Confirmation Screen for Agonists; shares compounds with TRHR enhancer-1; TRHR-expressing cells, agonist activation read-out; Potency, µM (titrated, usually from 46.1 µM), most hits filed as activators; hit rate 8% among 970; AID 493078, 2011; note: nearly all actives have a fitted effect of over 75% in size
Each line names hits and unclear results; the compound was inactive in the other large screens (follow-up assays come after a bar, where shown). In the library only some 4% were active in any assay of this set; here they are far more common. Unless noted, calls come from the whole dose curve; as a rule, active = well fitted curve in the direction sought with a large enough effect; inconclusive = small, poorly fitted or top-dose-only effect, or another doubt; inactive = no such curve, though single readings can be large; an effect the other way counts as inactive or inconclusive.

COc1ccc(-c2noc(CN(C(C)C)S(=O)(=O)c3ccc(Br)cc3)n2)cc1	none (no result: Glioma ERSR ind)
CC(C)(C)N(NC(=O)Nc1ccc(F)cc1)C(=O)c1ccccc1	none
COc1ccc(NC(=O)CNS(=O)(=O)c2ccc(Cl)cc2)cc1	TRHR enhancer-1 44 | TRHR enhancer-2 inactive | TRHR agonist-2 inactive
Cc1cccc(NS(=O)(=O)c2cc3c4c(c2)CCN4C(=O)CC3)c1C	TRHR enhancer-1 45 | TRHR enhancer-2 inactive | TRHR agonist-2 inactive
COc1ccccc1C(=O)NC(=S)Nc1ccc(S(=O)(=O)N2CCN(C)CC2)cc1	none
Cc1ccc(/C=N/NC(=O)c2ccccc2OCc2cccc(Br)c2)o1	TRHR enhancer-1 58 | TRHR enhancer-2 inactive | TRHR agonist-2 inactive
Cn1cnc(C(=O)N2CCN(C(=O)OC(C)(C)C)CC2)c1C(=O)N1CCN(C(=O)OC(C)(C)C)CC1	none
COc1ccc(CCNC(=O)Cn2c(=O)n(CCCC(=O)NCc3ccco3)c(=O)c3sccc32)cc1OC	none
CCOC(=O)C1(C)CCCCN1C(=O)c1ccc(N(C)C)cc1 (configuration not stated)	none (no result: D1 potentiator, D1 antagonist, TRHR enhancer-1, TRHR agonist-1, D1 agonist)
O=C(N/N=C(\Cc1ncc[nH]1)c1ccccc1)c1ccccc1	none (no result: Glioma ERSR ind)
O=C(CSc1nc2ccccc2s1)N1c2ccccc2Sc2ccc(C(F)(F)F)cc21	TRHR enhancer-1 58 | TRHR enhancer-2 inactive | TRHR agonist-2 inactive
O=C(COC(=O)c1c2c(nc3ccccc13)/C(=C/c1cccc([N+](=O)[O-])c1)CCC2)NC1CCS(=O)(=O)C1 (configuration not stated)	TRHR enhancer-1 42 | TRHR enhancer-2 inactive | TRHR agonist-2 inactive
Cc1ccc(S(=O)(=O)N2CCN(CC(=O)Nc3ccc4c(c3)CCC4)CC2)cc1C	TRHR enhancer-1 44 | TRHR enhancer-2 inactive | TRHR agonist-2 inactive
CCOC(=O)c1sc(NC(=O)CSc2n[nH]c(-c3ccncc3)n2)c(C#N)c1C	none (no result: D1 antagonist)
Cc1ccccc1NS(=O)(=O)c1ccc2c3c(cccc13)C(=O)N2C	TRHR enhancer-1 61 | TRHR enhancer-2 inactive | TRHR agonist-2 inactive
Cc1ccc(CCNC(=O)C2CC(c3ccccc3C(F)(F)F)=NO2)cc1 (configuration not stated)	none
COc1cc(/C=N/n2cnc3scc(-c4cccs4)c3c2=O)cc(OC)c1OC	none
CCC(C(=O)NC(C)c1ccccc1)C(=O)NC(C)c1ccccc1 (configuration not stated)	none
Cn1c(C(=O)N2CCC(C(N)=O)CC2)cc2cc(Cl)ccc21	TRHR enhancer-1 57 | TRHR enhancer-2 inactive | TRHR agonist-2 inactive
O=C1CCCN1CCCNC(=S)Nc1ccc(Nc2ccccc2)cc1	none
CCOC(=O)c1nnn(-c2nonc2N)c1CSc1nnc(N)s1	TRHR enhancer-1 52 | TRHR enhancer-2 inactive | TRHR agonist-2 inactive
CN1CCN(S(=O)(=O)c2ccc(NC(=O)C(C)(C)C)cc2)CC1	none
Cc1nc(Cl)sc1C(=O)O	none
O=C(CCCCCCCCN1C(=O)c2ccccc2C1=O)N1CCOCC1	none
COC(=O)C1=C(C(=O)c2ccccc2)C(c2ccccc2)n2nnnc2N1 (configuration not stated)	TRHR enhancer-1 62 | TRHR enhancer-2 inactive | TRHR agonist-2 inactive
Cc1cc(C)cc(NC(=O)C(C)N2C(=O)c3ccccc3C2=O)c1 (configuration not stated)	none
COc1cc(CNc2ncc(-c3ccc(Br)cc3)n2C)cc(OC)c1O	D1 antagonist -42, TRHR enhancer-1 41 | TRHR enhancer-2 inactive | TRHR agonist-2 inactive
Cc1ccc(O)c(C(=O)c2cc(C#N)c3nc4ccccc4n3c2)c1	TRHR agonist-1 42, D1 agonist 62 | TRHR enhancer-2 inactive | TRHR agonist-2 inconclusive
COc1ccc2nc(NC(=O)C3CC(=O)N(c4ccc5c(c4)OCCO5)C3)sc2c1 (configuration not stated)	TRHR enhancer-1 49 | TRHR enhancer-2 inconclusive | TRHR agonist-2 inactive
CCOC(=O)C1=C(CNCCc2ccc(Cl)cc2)NC(=O)NC1c1ccc2c(c1)OCO2 (configuration not stated)	TRHR enhancer-1 41 | TRHR enhancer-2 inactive | TRHR agonist-2 inconclusive
Nc1[nH]c2cc([N+](=O)[O-])ccc2c1-c1ccccn1	TRHR agonist-1 31, D1 agonist 65 | TRHR enhancer-2 inactive | TRHR agonist-2 inconclusive
COc1ccc(/C=C/C(=O)c2ccc(C(=O)/C=C/c3ccc(OC)c(OC)c3)cc2)cc1OC	none
COc1ccc(CC(=O)Nc2nc(-c3cc(OC)ccc3OC)cs2)cc1	none
O=C1c2cccc3c([N+](=O)[O-])ccc(c23)C(=O)N1O	Glioma ERSR ind inconclusive
O=c1oc2c(CN3CCN(CCO)CC3)c(O)ccc2cc1-c1ccccn1	TRHR agonist-1 33 | TRHR enhancer-2 inactive | TRHR agonist-2 inconclusive
CC1CCCN(C(=O)Cn2nnc(-c3ccc(S(C)(=O)=O)cc3)n2)C1 (configuration not stated)	TRHR enhancer-1 41 | TRHR enhancer-2 inactive | TRHR agonist-2 inactive
Cc1[nH]n(-c2cccc3ccccc23)c(=O)c1/C=N/NC(=O)c1cccc([N+](=O)[O-])c1	none
O=C(/C=C/c1ccccn1)c1ccc(Br)cc1O	none
O=C(COc1ncnc2ccccc12)Nc1ccc(S(=O)(=O)N2CCOCC2)cc1	TRHR enhancer-1 43 | TRHR enhancer-2 inconclusive | TRHR agonist-2 inactive
O=C(C1CC(=O)N(c2ccc3c(c2)OCCO3)C1)N1CCN(Cc2ccccc2F)CC1 (configuration not stated)	TRHR enhancer-1 48 | TRHR enhancer-2 inactive | TRHR agonist-2 inactive
Cc1ccc(S(=O)(=O)N2CCOCC2)cc1NC(=O)CSc1ccc(Cl)cc1	none
N#Cc1c(N)nc(SCC(=O)OCc2ccccc2)c(C#N)c1-c1ccco1	TRHR enhancer-1 65 | TRHR enhancer-2 inactive | TRHR agonist-2 inactive
Cc1cccc(NS(=O)(=O)c2cccc(C(=O)N3CCN(c4ccccn4)CC3)c2)c1	none

Screening results deposited in PubChem by National Center for Advancing Translational Sciences (NCATS).
